Laboratory results published in article PMC7826789 (International Journal of Molecular Sciences, 2021).

What follows are molecules tested on MAPK14.
In the case of `O=c1[nH]c2cc(Nc3ccc(F)cc3F)ccc2n1CC1CCCCC1` [BI00601000], the Kinases covered is reported as “MAPK14”.
With `O=C(O)/C=C/C(=O)O.OCCCNc1nccc(-c2c(-c3ccc(F)cc3)nn3cc(C(F)(F)F)ccc23)n1` [GW569293E] the Kinases covered was “MAPK14”.
`Nc1nccc(-c2c(-c3ccc(F)cc3)ncn2C2CCN(Cc3ccccc3)CC2)n1` [SB-219980] was tested, and the Kinases covered was “MAPK14”.
With `Cc1ccc(-n2nc(C(C)(C)C)cc2NC(=O)Nc2ccc(OCCN3CCOCC3)cc2)cc1` [BIRB0876BS] the Kinases covered was “MAPK14”.
For `COCCNC(=O)c1ccc(-c2cc(C(=O)NC3CC3)cc(F)c2C)cc1` [GW868318], the Kinases covered was “MAPK14”.
With `CCc1nc(-c2cccc(C)c2)c(-c2ccncc2)s1` [TPKI-106] the Kinases covered was “MAPK14”.
In the case of `Cc1ccc(C(=O)NCC(N)=O)cc1-n1c(C)cc(OCc2ccc(F)cc2F)c(Br)c1=O` [PFE-PKIS 1], the Kinases covered is reported as “MAPK14”.
With `CCc1ccc(Oc2nccc(-c3c(-c4ccc(F)cc4)ncn3C3CCNCC3)n2)cc1` [SB-242719] the Kinases covered was “MAPK14”.
In the case of `Fc1ccc(-c2nn3ccccc3c2-c2ccncc2)cc1` [GW434756X], the Kinases covered is reported as “MAPK14”.

The molecules below were run on MAPK15.
`CCOc1ccc2c(-c3ccnc(Nc4cccc(C(F)(F)F)c4)n3)cnn2n1` [GW811761X] was tested, and the Kinases covered was “MAPK15”.
With `O=C(Nc1n[nH]c2cc(-c3ccsc3)ccc12)C1CC1` [SB-732932] the Kinases covered was “MAPK15”.
`CCOc1ccc2c(-c3ccnc(Nc4cc(OC)cc(C(F)(F)F)c4)n3)cnn2n1` [GW807982X] was tested, and the Kinases covered was “MAPK15”.

Each molecule was assayed on MAPK9.
In the case of `O=C(O)/C=C/C(=O)O.OCCCNc1nccc(-c2c(-c3ccc(F)cc3)nn3cc(C(F)(F)F)ccc23)n1` [GW569293E], the Kinases covered is reported as “MAPK9”.
With `Nc1nccc(-c2c(-c3ccc(F)cc3)ncn2C2CCN(Cc3ccccc3)CC2)n1` [SB-219980] the Kinases covered was “MAPK9”.
With `Fc1ccc(-c2nn3ccccc3c2-c2ccncc2)cc1` [GW434756X] the Kinases covered was “MAPK9”.

Each molecule was assayed on MEK5.
`CCCS(=O)(=O)Nc1ccc(F)c(-n2cc(-c3cncc(OC)c3)nn2)c1F` [BI00865461] was tested, and the Kinases covered was “MEK5”.
For `COc1cc2ncnc(Nc3cccc(Cl)c3F)c2cc1O[C@H]1CC[C@H]([C@@H]2NCCNC2=O)CC1` [BI00133844], the Kinases covered was “MEK5”.
For `COc1cc2ncnc(Nc3ccc(F)c(Cl)c3)c2cc1O[C@H]1CC[C@H](N)CC1` [BIBW3133BS], the Kinases covered was “MEK5”.
